GPR151 activ = activators of human GPR151; Q8TDV0; PathHunter beta-arrestin GPR151 cells, luminescence; activation, % at 11.2 µM; actives 1% (n = 650,000); in the data active = activation above about 4.9%;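 also: 0% = median of compound wells and 100% = cells with positive control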
FBW7 activator = human FBW7 E3 ligase activation, primary screen. Q969H0. AlphaScreen FBW7–phospho-cyclin E peptide binding, activator screen. normalized activity (activation), % at 26.1 µM. actives 0.13% (n = 650,000); in the data active = normalized activity above about 1.9%;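 also: purified mutant Fbw7 with reduced substrate affinity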
TEAD-YAP block = TEAD-YAP interaction inhibition | HEK-TIYL cells, TEAD-Gal4/YAP UAS-luciferase luminescence | inhibition, % at 9.12 µM | actives 1.4% (n = 640,000); in the data active = inhibition above about 32%;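 also: 0% = median of test compound wells and 100% = reference inhibitor wells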
MITF primary = human MITF inhibition, primary screen; AlphaScreen MITF homodimerization, bead proximity signal; inhibition, % at 2.6 µM; actives 0.91% (n = 650,000); AID 1259374; in the data active = inhibition above about 50%;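 also: 0% = vehicle wells with protein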
* marks the source's active call; other numbers are inactive results. A selection: hits, their analogues and other compounds. The true share with any hit is near 3.5%.

SMILES | GPR151 activ | FBW7 activator | TEAD-YAP block | MITF primary
C[n+]1ccccc1/C=C\c1ccccc1O | 0 | 0 | 3 | 3
O=[N+]([O-])c1ccccc1S(=O)(=O)N1CCN(Cc2ccsc2)CC1 | 0 | 0 | 5 | 40
OC[C@@H]1CCCN1c1ccnc2c(-c3cccc(O)c3)cnn12 | -1 | 0 | 100* | -9
CCN1/C(=C/C=C/c2sc3c(C)cccc3[n+]2CC)Sc2c(C)cccc21 | -1 | 0 | 44* | 33
O=C(CCCNc1ccccc1)N/N=C/c1ccccc1O | -1 | 0 | 6 | -5
CCCSc1nnc(Sc2nnnn2-c2ccccc2)s1 | 1 | 0 | 56* | 3
CCN(CC)c1nc(Nc2ccc(-n3ccnc3)cc2)nc(Nc2cc(OC)c(OC)c(OC)c2)n1 | -1 | 0 | 75* | 12
Cc1c(C(=O)Nc2ccccc2F)sc2ncnc(N3CCN(c4ccccc4)CC3)c12 | 0 | 1.9* | -13 | 17
CC1CCN(C(=O)CCl)c2ccccc2S1 (centres undefined) | 0 | 0 | 67* | 15
C=C1/C(=C\C=C2/CCCC3(C)[C@@H]([C@H](C)CCCC(C)(C)O)CC[C@@H]23)C[C@@H](O)C[C@@H]1O (some centres undefined) | 0 | 0 | 37* | -2
Cc1ccc(NC(=O)CCS(=O)(=O)c2cc3c(cc2C)NC(=O)CO3)cc1C | 0 | 0 | 2 | -5
Cc1cc(C)n2nc(SCC(=O)N3CCCCC3C)nc2n1 (centres undefined) | 0 | 0 | 5 | 4
C=CCc1cc(OC)ccc1OCCNCCN | 1 | 0 | 6 | 24
Cc1ccc(CNC(=O)c2cccc3c2C(=O)N(Cc2cccnc2)C3)cc1 | -1 | 0 | 9 | -3
CCOC(=O)c1c(NC(=O)c2nc(S(C)(=O)=O)ncc2Cl)sc(C)c1C | -3 | 1 | 8 | -1
O=C(COc1ccccc1)Nc1cc([N+](=O)[O-])ccc1O | -8 | 0 | 56* | 3
c1ccc2[nH]c(CNc3nc(Nc4ccncc4)nc4c3ncn4-c3ccsc3)nc2c1 | -3 | 0 | 85* | 5
Cc1ccc(COc2ccc3oc(C)c(C(=O)OC(C)C)c3c2)cc1 | -2 | 0 | 3 | 0
CC1CN(c2ncn(-c3ccc(Nc4ncc5ccc(-c6cnn(C)c6)c(Cl)c5n4)cc3)n2)CC(C)O1 (centres undefined) | 0 | 0 | 57* | 21
O=C(/C=C/c1ccco1)Nc1cccc2ccccc12 | -1 | 0 | -17 | 13
c1cn(-c2ccc(Nc3nc(Nc4ccc5c(c4)OCO5)c4ncn(-c5ccsc5)c4n3)cc2)cn1 | -1 | 0 | 53* | 13
Cc1ccccc1-n1ncc(C(C)NC(=O)c2c(C)nc3sccn23)c1C (centres undefined) | 0 | 1 | 59* | -4
COc1cc(C2C=C(c3ccccc3)Nc3ncnn32)cc(OC)c1OC (centres undefined) | 0 | 0 | 61* | 11
CCN(CC)c1ccc(-c2nc3cc(NC(=O)c4ccc(OC)c(OC)c4)ccc3o2)cc1 | -1 | 2.4* | -22 | 21
O=C(CC1C(=O)NCCN1Cc1ccccn1)NCCCc1ccccc1 (centres undefined) | 0 | 0 | -6 | 4
SMILES | GPR151 activ | FBW7 activator | TEAD-YAP block | MITF primary
CCOc1ccc(S(=O)(=O)Nc2cc(Cl)c3oc4c(c3c2)C(=O)CCC4)cc1 | 0 | 0 | 1 | -5
COC(=O)c1ccc(NC(=O)C23CCC(C)(C(=O)C2)C3(C)C)cc1 (centres undefined) | -1 | 0 | -6 | -1
O=C(CN1CCC(Cn2cnc3ccccc32)CC1)Nc1nc2ccc(F)cc2s1 | 1 | 0 | 56* | 36
Cc1cc(C)c(C(=O)/C=C/c2ccccc2F)c(=O)[nH]1 | 0 | 0 | 66* | -20
COC(=O)c1cc(NC(C)=O)c(Cl)c(NC(C)=O)c1 | -1 | 0 | 4 | 26
COc1ccc(OCCC(=O)OCC(=O)NC2CCCCCC2)cc1 | 1 | 0 | 7 | 9
C/C(=N\NC(=O)c1cc2ccccc2cc1O)c1c(O)cc(C)oc1=O | 0 | 1 | -4 | 12
Cc1cccc(NC(=O)CNS(=O)(=O)c2ccc(Cl)cc2)c1 | 0 | 0 | -5 | -1
CCN(CC)CCNc1ccc(CO)c2sc3ccccc3c(=O)c12 | 2 | 0 | 34* | 12
O=C(NCc1ccccc1)c1ccc(-c2ccc(N3CCOCC3)nc2)s1 | 0 | 0 | 11 | 12
COC(=O)c1ccc(NC(=O)CSc2ncn[nH]2)cc1 | -4 | 2.4* | -9 | 6
CCN(CC)C(=O)c1sc2ncnc(N3CCN(c4ccccc4)CC3)c2c1C | 0 | 2.0* | 8 | 27
O=C(O)/C=C/C(=O)Nc1ccc(I)cc1 | -1 | 0 | 5 | -4
CCN1CCCC1CNC(=O)C1CCCN(c2nnc(-n3cccc3)s2)C1 (centres undefined) | 1 | 0 | 4 | 5
COc1ccc(-c2cnn3c(Nc4ccc(OC)nc4)ccnc23)c(OC)c1 | 1 | 0 | -1 | 7
